Records with an inconclusive call do not appear. Activity calls are given as the source filed them. Calls come from the whole dose curve; as a rule, active = well fitted inhibition curve with a large enough effect; inconclusive = small, poorly fitted or top-dose-only effect; inactive = flat fitted curve, though single readings scatter.
molecular target: Glutathione peroxidase 1 (Homo sapiens) (UniProt P07203); experiment: Primary qHTS Assay for Inhibitors of Recombinant Selenoprotein Glutathione Peroxidase 1 (GPX1) (AID 1845191); settings: recombinant GPX1, GR-coupled NADPH fluorescence, 15 min; series mostly up to 48.8 µM; activity, negative = inhibition: at the top concentration; note: nearly all actives have a fitted effect of over 65% in size
How it was run: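 NADPH consumption tracked by fluorescence at 340/450 nm between t=0 and t=15 min, room temperature. Final mix: 10 nM GPX1, 100 nM glutathione reductase, 1 mM GSH, 0.5 mM NADPH, 0.5 mM cumene hydroperoxide, 0.01% BSA; 30 min compound–enzyme preincubation.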
% is set by controls: 0 for no effect and ±100 for the full control effect.

Chain of Glutathione peroxidase 1 (Homo sapiens) (P07203 whole entry, looked up): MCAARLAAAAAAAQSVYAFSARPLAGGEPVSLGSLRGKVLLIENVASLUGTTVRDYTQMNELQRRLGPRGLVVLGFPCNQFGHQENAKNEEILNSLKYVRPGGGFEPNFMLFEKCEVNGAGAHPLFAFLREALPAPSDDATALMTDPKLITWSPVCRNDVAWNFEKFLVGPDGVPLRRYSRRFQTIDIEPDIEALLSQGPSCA

Row | SMILES | activity, negative = inhibition | outcome
1 | O=S(=O)(NCCNC/C=C/c1ccc(Br)cc1)c1cccc2cnccc12 | -9.38% (inactive) | 
2 | C=CC(=O)Nc1cccc(Nc2nc(Nc3ccccc3)ncc2C)c1 | -7.68% (inactive) | 
3 | CC(C)=CCC/C(C)=C/CC/C(C)=C/CSc1ccccc1C(=O)O |  | inactive
4 | CCOC(=O)c1c2c3c(cccc3[nH]c1=O)C(=O)c1ccccc1-2 |  | inactive
5 | CCOc1cccc2c1OC(c1ccc(F)cc1)C([N+](=O)[O-])=C2 (configuration not stated) |  | inactive
6 | COC(=O)C#Cc1ccc([N+](=O)[O-])cc1 |  | inactive
7 | C[n+]1cc(NC(=O)c2cccc(C(=O)Nc3cc4ccccc4[n+](C)c3)n2)cc2ccccc21 | -1.61% (inactive) | 
8 | CN1CCN(c2nc(C3=C(c4c[nH]c5ccccc45)C(=O)NC3=O)c3ccccc3n2)CC1 | -7.96% (inactive) | 
9 | Cc1cc(F)c(Nc2ncnc3cc(OCc4ccccc4)ccc23)cc1O |  | inactive
10 | c1ccc(-c2[nH]ncc2-c2ccnc3ccccc23)nc1 | -4.15% (inactive) | 
11 | C/C(=C1/C(=O)Nc2ccc(NC(N)=O)cc21)c1ccc[nH]1 | 3.78% (inactive) | 
12 | Nc1nc(N)c2nc(-c3cccc(O)c3)cnc2n1 | -4.57% (inactive) | 
13 | CN(C)Cc1cccc(N=C(c2ccccc2)c2c(O)[nH]c3cc(C(N)=O)ccc23)c1 | -3.26% (inactive) | 
14 | Cc1ccc(Nc2ncc3c(n2)N(C)C(=O)N(c2cc(NC(=O)c4cccc(C(F)(F)F)c4)ccc2C)C3)cn1 |  | inactive
15 | CCCCCC1CC1CC1CC1CCCCCCCC(=O)O (configuration not stated) |  | inactive [at 27.7 µM]
16 | CCCCCCCCCCCCCCCCOCCCOP(=O)(O)COC(CO)Cn1ccc(N)nc1=O (configuration not stated) |  | inactive
17 | COc1ccc(-c2oc3ncnc(N)c3c2-c2ccc(NC(=O)Nc3cc(C(F)(F)F)ccc3F)cc2)cc1 | 4.58% (inactive) | 
